“And” between values parts separate entries of the source, which are not always exact repeats. Equal values may be shown once. Records with an inconclusive call do not appear. Entries that show only a call come without a potency. A structure can be active in one record and inactive in another. The source made the active and inactive calls. Calls follow the shape of the full dose curve.
assay: qHTS assay to identify small molecule antagonists of the sonic hedgehog signaling (Shh) pathway (AID 1259369); details: NIH/3T3 Gli1-Luc reporter, Shh antagonist, luminescence 24 h; series mostly up to 92.4 µM; also: nearly all actives have a fitted effect of over 45% in size
From the text: U.S. Tox21 Program National Center for Advancing Translational Sciences [NCATS] NIH Chemical Genomics Center [NCGC] U.S. Environmental Protection Agency [EPA] National Institutes of Environmental Health Sciences [NIEHS] National Toxicology Program [NTP] U.S. Food and Drug Administration [FDA] Tox21 Assay Overview: The sonic hedgehog (Shh) pathway is essential for normal embryonic development. Dysregulation of the Shh pathway can cause severe developmental defects in organs. Therefore chemicals that interfere with the pathway are potential developmental toxicants. A cell line designated 3T3Gli1-Luc (DMB/OARSA/CFSAN/FDA, Laurel, MD), a NIH/3T3 derived clone containing stably integrated Gli1-Luc reporter is used to detect chemical interference of the Shh pathway, by changes in the expression of the firefly Luc gene under the control of the Gli1 transcriptional response element. This cell line was used to screen Tox21 libraries for identifying and prioritizing the potential developmental toxicants that interfere Shh pathway. Conditioned medium-stimulated mode was used to screen for chemicals inhibiting Shh signaling.
Tox21 Assay Protocol Summary: 3T3 Gli1-Luc cells were dispensed at 2,000 per well in 5uL of culture medium into white solid bottom 1536-well plates (Greiner Bio-One, Monroe, NC) using a Multidrop Combi (Thermo Scientific, Waltham, MA) dispenser. The assay plates were incubated at 37 C and 5% CO2 for 4hr, and then 23nL of compounds dissolved in DMSO and positive control were transferred using a Pintool station (Wako, San Diego, CA). The compound transfer was followed by the addition of 1ul conditioned medium or assay buffer using two separate tips of Flying Reagent Dispenser (FRD, Aurora Discovery, San Diego, CA). The assay plates were incubated at 37C and 5% CO2 for 24hr. For luciferase read, 4uL of Amplite Luciferase reporter gene assay reagent (AAT Bioquest, Inc. Sunnyvale, CA) was added to each well of the assay plates using FRD and incubated at room temperature for 30min. The luminescence signal was measured using a ViewLux plate reader (Perkin Elmer, Shelton, CT).
Potency is read from the fitted curve at half-maximal effect.

SMILES	Potency
Cc1ccc(C(=O)c2cc(O)c(O)c([N+](=O)[O-])c2)cc1	24.3 µM (active)
COC(=O)Nc1nc2ccc(S(=O)c3ccccc3)cc2[nH]1 (stereo not given)	2.37 µM (active)
c1ccc2sc(SSN3CCOCC3)nc2c1	9.67 µM (active)
Brc1cc(Oc2cc(Br)c(Br)c(Br)c2Br)c(Br)c(Br)c1Br	inactive
CN(C)CCN(Cc1cccs1)c1ccccn1	inactive
O=C(/C=C/C=C/c1ccc2c(c1)OCO2)N1CCCCC1	inactive
C/C=C/C(=O)O	inactive
CC(C(=O)O)c1cccc(C(=O)c2ccccc2)c1 (stereo not given)	inactive
COc1c(Cl)c(Cl)c(Cl)c(Cl)c1Cl	inactive
COC(=O)CCC(=O)OC	inactive
O=C1c2cccc(O)c2C(=O)c2c(O)cccc21	inactive
O=C1OC2(c3cc(Br)c(O)c(Br)c3Oc3c2cc(Br)c(O)c3Br)c2c(Cl)c(Cl)c(Cl)c(Cl)c21	inactive
Nc1ccc(Cl)cc1Cl	inactive
O=P(O)(O)O	inactive
Cc1c(OCC(F)(F)F)ccnc1CS(=O)c1nc2ccccc2[nH]1 (stereo not given)	inactive
NNc1ccc(C(=O)O)cc1	inactive
C=CC(C)(CCC=C(C)C)OC(C)=O (stereo not given)	inactive
CCCC(=O)O	inactive
CCCCC(CC)COC(=O)c1ccc(N(C)C)cc1 (stereo not given)	inactive
OC[C@H]1O[C@@H]2O[C@H]3[C@H](O)[C@@H](O)[C@@H](O[C@H]4[C@H](O)[C@@H](O)[C@@H](O[C@H]5[C@H](O)[C@@H](O)[C@@H](O[C@H]6[C@H](O)[C@@H](O)[C@@H](O[C@H]7[C@H](O)[C@@H](O)[C@@H](O[C@H]8[C@H](O)[C@@H](O)[C@@H](O[C@H]1[C@H](O)[C@H]2O)O[C@@H]8CO)O[C@@H]7CO)O[C@@H]6CO)O[C@@H]5CO)O[C@@H]4CO)O[C@@H]3CO	inactive

SMILES	Potency
CN(C)CCC=C1c2ccccc2CCc2ccccc21	2.73 µM (active) and 9.69 µM (active) and 7.5 µM (active)
CC(C)OC=O	32.6 µM (active) and inactive
O=Cc1ccccc1O	inactive
C#C[C@]1(O)CC[C@H]2[C@@H]3CCC4=Cc5oncc5C[C@]4(C)[C@H]3CC[C@@]21C	2.17 µM (active) and 11.9 µM (active)
CCOCCOCCO	inactive
C[Si](C)(C)O[Si](C)(C)C	inactive
COc1cccc2c1C(=O)c1c(O)c3c(c(O)c1C2=O)C[C@@](O)(C(=O)CO)C[C@@H]3O[C@H]1C[C@H](N)[C@H](O)[C@H](C)O1	38.5 nM (active) and 531 nM (active)
O=C(c1ccc(OCCN2CCCCC2)cc1)c1c(-c2ccc(O)cc2)sc2cc(O)ccc12	4.86 µM (active) and 2.73 µM (active) and 8.41 µM (active)
CCCCC(CC)COP(=O)(OCC(CC)CCCC)OCC(CC)CCCC (stereo not given)	inactive
CCCCCCCCCCCO	inactive
Cc1cccc(C(=O)O)c1	381 nM (active) and inactive
S=C(NC1CCCCC1)NC1CCCCC1	24.3 µM (active)
O=[N+]([O-])c1ccc2c(c1)Cc1ccccc1-2	inactive
OC1CCCCCCCCCCC1	inactive
Nc1ccc(Nc2ccccc2)cc1	4.8 µM (active) and 1.72 µM (active) and 4.33 µM (active)
O=c1oc(=O)c2cc3c(=O)oc(=O)c3cc12	inactive
Nc1ccc(S(=O)(=O)Nc2cnc3ccccc3n2)cc1	inactive
CNCCCC12CCC(c3ccccc31)c1ccccc12	5.45 µM (active)
O=C(/C=C/c1ccccc1)OCc1ccccc1	inactive
COC(C)COC(C)COC(C)CO (stereo not given)	inactive

— PubChem BioAssay (Tox21)
